Screening results from PubChem.
Hits are enriched below; roughly 11% of the tested compounds scored in any of these assays.
USP17 inh: human USP17-like deubiquitinase inhibition; A8MUK1; purified USP17, Ub-rhodamine cleavage fluorescence, 3 h; inhibition, % at 50 µM; 47,000 tested, 6.5% active; AID 1645855
USP28 block: human USP28 deubiquitinase inhibition; Q96RU2; 47,000 tested, 3% active; purified USP28, Ub-rhodamine cleavage fluorescence, 30 min; AID 1645857; inhibition, % at 25 µM
USP30 block: inhibitors of human USP30 deubiquitinase; AID 1645860; purified USP30, Ub-rhodamine cleavage fluorescence; Q70CQ3; 47,000 tested, 5.3% active; inhibition, % at 25 µM
Target sequence (Q70CQ3 whole entry, looked up): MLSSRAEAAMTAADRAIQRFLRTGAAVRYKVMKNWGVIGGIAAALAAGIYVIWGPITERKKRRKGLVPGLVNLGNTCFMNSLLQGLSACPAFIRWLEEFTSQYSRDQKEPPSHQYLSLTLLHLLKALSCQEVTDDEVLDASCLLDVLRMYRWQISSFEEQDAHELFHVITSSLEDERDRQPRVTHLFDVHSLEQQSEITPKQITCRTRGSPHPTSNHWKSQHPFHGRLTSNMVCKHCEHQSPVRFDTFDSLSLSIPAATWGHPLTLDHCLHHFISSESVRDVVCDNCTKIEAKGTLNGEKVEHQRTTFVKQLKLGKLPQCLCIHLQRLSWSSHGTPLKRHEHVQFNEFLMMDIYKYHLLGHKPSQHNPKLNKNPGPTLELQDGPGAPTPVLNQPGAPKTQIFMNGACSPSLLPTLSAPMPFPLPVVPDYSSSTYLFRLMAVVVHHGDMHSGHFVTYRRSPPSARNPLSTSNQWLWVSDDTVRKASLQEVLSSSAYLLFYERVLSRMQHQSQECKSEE
Numbers without * were called inactive; i = inactive; nt = no result given. Cut-off read from the data, not from the text of the source: active = inhibition above about 30%; inactive = the rest.

SMILES	USP17 inh	USP28 block	USP30 block
Cc1ccc(/C=C/S(=O)(=O)N2CC(c3nc(-c4ccc[nH]c4=O)no3)C2)cc1	-24.9	-3.7	-75.1
CC1CCN(c2cc(-n3cnc(C(=O)N4CCCCC4)c3)ncn2)CC1	-2.7	51.0*	-3.9
O=C(Nc1cccc(Cl)c1)c1[nH]nc2c1COc1ccccc1-2	29.3	-47.6	-71.8
CC1CCN(c2nc(F)c3c(c2F)S(=O)(=O)CCN3CC2CCCO2)CC1 (configuration not stated)	-16.7	-6.4	-8.5
COc1ccc(C(=O)Nc2cc(-c3cccnc3)no2)cn1	-0.2	0.0	14.8
Cc1c(CNCc2ccc3c(c2)OCO3)c(C(=O)O)c(C)n1Cc1ccc(Cl)cc1	-15.3	-13.0	-12.5
Cc1c(C)n2c(SCC(=O)Nc3cccc(Cl)c3)nnc2[nH]c1=O	10.8	3.2	18.5
COCCNC(=O)CN1C(=O)c2ccccc2Sc2ccc(C(=O)N3CCCC3)cc21	-0.5	0.0	-50.3
COc1ccc(NC(=O)CCc2c(C)c3c(C)nn(-c4ccccc4)c3n(C)c2=O)c(OC)c1	-2.9	-1.5	30.2*
Cc1sc2nc(C3CC3)n(C3CCN(C(=O)C4CC4)CC3)c(=O)c2c1C	22.5	12.7	32.7*
CC(C)c1cc(Nc2cccc(F)c2)n2nc(-c3cccnc3)nc2n1	34.3*	6.1	53.1*
Cc1ccc(Nc2nc(-c3ccncc3)nc3ccccc23)cc1	-1.5	-1.1	-9.9
CCCCN1CC(C(=O)Nc2ccc(C(=O)Nc3ccc(F)c(Cl)c3)cc2)CC1=O (configuration not stated)	52.0*	16.4	27.3
COc1c(O)c(O)c2c(=O)cc(-c3ccc(O)cc3)oc2c1OC	67.2*	40.3*	13.2
COc1ccc(CC(=O)Nc2ccccc2-c2nc3ccccc3[nH]2)cc1OC	76.1*	21.0	50.1*
COc1ccc(C(=O)Nc2ccc(Cn3cncn3)cc2)cc1F	3.2	34.9*	2.9
Cc1ccc(C(=O)CC(=O)C(=O)Nc2cccc(F)c2)cc1	-42.5	-71.4	-286.8
c1cc(CN2CCCn3nnc(Cn4ccnc4)c3C2)ccn1	-40.5	-38.7	-161.3
O=C(NCc1ccccc1)C1CCN(c2cnc(N3CCCCCC3)nc2)CC1	-26.8	-8.0	-115.3
CCOc1ccc(-c2cc3c(=O)n(CC(=O)Nc4ccccc4OC)ccn3n2)cc1	1.6	-1.4	6.3
COc1ccc(-c2csc3ncnc(OCC(=O)Nc4ccc5c(c4)OCO5)c23)cc1OC	17.8	7.5	-7.6
CCC(=O)Nc1ccc(C)n(CC(=O)N2CCN(c3ccccn3)CC2)c1=O	-1.5	-4.6	0.6
C[C@H](NC(=O)[C@@H]1Cc2c([nH]c3ccccc23)C2c3ccccc3C(=O)N21)C(=O)NCc1ccc2c(c1)OCO2 (some centres not stated)	34.4*	9.6	-48.9
COc1ccc(S(=O)(=O)N2CCOCC2)cc1NC(=O)COc1ccc([N+](=O)[O-])cc1	17.7	7.9	7.9
COc1c(O)cc(O)c(C(=O)O)c1C(O)C(C)=O (configuration not stated)	-14.4	0.7	-87.9
SMILES	USP17 inh	USP28 block	USP30 block
CCN1CCCn2cc(S(=O)(=O)N3CCN(Cc4ccccc4)CC3)cc2C1=O	6.7	0.7	4.9
Cc1c(Cc2ccccc2)c(=O)oc2cc(OCc3nn[nH]n3)ccc12	35.5*	44.2*	37.5*
O=C(NC1(c2nc(-c3ccncc3)no2)CCCCC1)c1ccccn1	-5.5	-1.2	-0.8
Fc1ccccc1N1CCN(Cc2nc(-c3ccccc3)no2)CC1	-0.9	1.2	-7.9
O=C(Nc1nc2c(s1)CCCCC2)c1cn2cccnc2n1	-30.1	0.0	-0.3
CCOc1cc(C2C3=C(CC(c4ccc(OC)cc4)CC3=O)Nc3ccccc3N2C(=O)CC(C)C)ccc1OCc1ccc(Cl)cc1 (configuration not stated)	3.2	-9.8	17.4
Cc1ccc(C)c(NS(=O)(=O)c2c(C)[nH]c(C)c2C(=O)N2CCCC2)c1	-15.0	-24.0	-19.3
Cc1ccc(NC(=O)N2CCN(c3cnn4c(C5CC5)nnc4c3)CC2)cc1	-0.7	17.6	2.0
Cc1ccccc1CNC(=O)CCC(=O)N1CCc2c(c(C(=O)N3CCCC3)nn2C)C1	13.9	3.9	15.3
Cc1noc(-c2ccc(-n3cnc(C(=O)NC4CCCCCC4)c3)nc2)n1	21.6	12.6	25.1
O=c1sc2ccccc2c(=O)n1Cc1cccc(C(F)(F)F)c1	1.6	82.5*	0.5
CN(C)C(=O)C1Cn2ccnc2C2(CCN(C(=O)NCCc3ccccc3)CC2)O1 (configuration not stated)	-13.0	-8.2	-10.5
O=C(Nc1cnc(N2CCCC2)nc1)C1CCC1	4.4	3.9	0.3
O=c1ccc(-c2nc(-c3cnccn3)no2)cn1Cc1ccccc1F	3.8	8.1	33.3*
O=C(CCc1nnc2n(CCc3ccccc3)c(=O)c3ccccc3n12)NCc1ccccn1	7.3	8.8	16.9
O=C(O)CC(NC(=O)OCc1ccccc1)c1ccc2c(c1)OCO2 (configuration not stated)	-10.3	-8.0	-2.5
O=C(NC(c1ccccc1)c1nnc(-c2ccccc2)o1)c1ccccc1Cl (configuration not stated)	39.4*	7.3	32.0*
O=C(COC(=O)c1ccccc1OCc1ccccc1)Nc1cccc2ccccc12	22.7	30.3*	48.7*
O=C(CCc1nnc2n(Cc3ccccc3)c(=O)c3ccccc3n12)NCCN1CCCC1	-11.8	-1.9	-1.9
COc1ccccc1CNC(=O)c1cccc(Nc2nc3ccccc3n3cnnc23)c1	1.5	0.1	-15.3
O=C(NCC1(c2ccccc2)CCC1)c1nc2n(n1)-c1ccccc1S(=O)(=O)N2	9.4	17.1	22.4
COc1ccc(CCN2C[C@H]3CCN(C(=O)c4cccnc4)CC[C@H]3S2(=O)=O)cc1	1.5	-3.5	2.1
Cc1cccc(C(=O)N2CCc3cc(-c4nc(NC(=O)CN5CCCC5)sc4C)ccc32)c1	45.1*	10.7	-15.3
COc1ccccc1-c1ccc(CN2[C@@H](c3ccccc3)C[C@@H]3NC(=O)CCC[C@H]32)cc1	-167.3	-232.5	i
Cc1ccc(C(=O)NCCc2nnc3ccc(SCC(=O)NCc4ccc(F)cc4)nn23)cc1	16.6	10.8	29.5
SMILES	USP17 inh	USP28 block	USP30 block
Cc1c(Cl)cccc1NC(=O)CC1COc2ccccc2NC1=O (configuration not stated)	-16.3	-2.2	-14.8
CCN(CC)c1ccc2ccc(C(=O)N3CCN(c4ccncc4)CC3)cn12	-10.5	19.1	35.6*
O=C(CCc1ccccc1)N(Cc1cccnc1)c1nc2cc3c(cc2s1)OCO3	9.8	5.9	8.1
COc1ccc([C@H]2C[C@@H](NC(=O)c3ccccc3)CC[C@]23CCC(=O)N3)cc1OC	3.4	7.0	11.7
CC(C)Cc1ccc(/C=C/C(=O)Nc2ccc3c(c2)OCCO3)cc1	0.0	13.9	11.7
Cc1cc(NC(=O)c2oc3c(F)cccc3c2C)no1	-6.8	-27.0	-135.3
O=C(CSc1ncnc2c1cnn2-c1ccccc1)Nc1ccccc1-c1ccccc1	12.7	10.9	30.8*
COc1ccccc1NC(=O)C1=C(C)Nc2ncnn2C1c1cccc(OC)c1OC (configuration not stated)	-11.8	-4.9	-0.7
COc1ccc(N(CC(=O)NCc2cccc(OC)c2)S(=O)(=O)c2c(C)nn(C)c2C)cc1	11.2	4.1	1.6
